Over roughly 33,000 sequences, “E-score (-0.5 to 0.5)” has its median near -8e-05; the highest 2% begin near 0.23. Shown is part of a subset that was picked to be rich in the highest values.
molecular target: T1, Nrg2 (UniProt P38082); assay: PBM E-score (8-mer binding enrichment) (E-score (-0.5 to 0.5)); higher = stronger / more preferred TF binding; conditions: protein concentration: 100 nM; construct: GST-full length
T1 sequence: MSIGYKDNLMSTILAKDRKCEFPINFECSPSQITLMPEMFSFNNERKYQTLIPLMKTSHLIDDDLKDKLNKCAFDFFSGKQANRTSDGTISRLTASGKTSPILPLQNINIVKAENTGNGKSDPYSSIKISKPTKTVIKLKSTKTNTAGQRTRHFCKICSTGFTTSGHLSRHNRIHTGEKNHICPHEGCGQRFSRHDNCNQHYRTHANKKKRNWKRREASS
In short: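 Full-length yeast transcription factors or their DNA-binding domains, GST-tagged and expressed with PURExpress, were applied at about 100-200 nM to universal all-10-mer Agilent arrays. These arrays had been made double-stranded by primer extension on fresh or once-stripped slides. Detection used fluorescent anti-GST, normalisation used masliner, and E-scores for ungapped eight-base words pooled with reverse complements came from the Universal PBM Analysis Suite.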

Sequence | PBM E-score
CGCGCGAA | 0.157
CGCATTGC | 0.148
CCTGCTGA | 0.171
ATCATAAG | -0.085
ATAACCCA | -0.0462
ACAGGGGC | 0.0717
AACCAGGG | 0.176
GTCTACTA | 0.0788
CACTGAGC | -0.0828
GCCGGATA | 0.0712
CATTAATA | 0.155
ATGCGCGG | 0.121
CCTCGAAG | 0.0341
GCGAAACA | 0.0688
AAGGGCAT | -0.139
AGCGAAAC | 0.102
ATCATTTA | 0.0968
ATACAGGA | -0.00019
AGTGCAAT | 0.0654
CAGATCAG | 0.194
AGTTCTAG | -0.0512
CGGCGCGC | 0.256
TCTGACCA | 0.216
AACCTCCT | -0.264
AATTCAAG | 0.0675

Sequence | PBM E-score
AGGGTTCC | 0.189
CAGGGCGG | -0.0602
CGAACTGC | -0.0594
CAAATATA | 0.03
ATGCATCA | 0.229
CAGGGTCG | 0.264
AGCCCCAT | -0.0124
CGCGCACC | 0.14
AAGTAATA | -0.00088
ATAAATTC | 0.0818
CCCATGAC | -0.0865
CACCTCAG | -0.11
AACCCTGG | 0.315
TCAACTAA | 0.0939
ATCCAACG | -0.165
CAAAGCAC | -0.0605
ATAAAAAT | 0.122
GTTAACTA | 0.273
AACCTGGG | -0.131
ACAGCGCA | 0.00939
CATTCGAA | 0.0948
AACGGATA | 0.258
ACTAGTAA | 0.036
CGGTCTAA | -0.118
GGCTGTTA | -0.00387

Sequence | PBM E-score
AAAGTTGC | 0.0327
TAAATGAA | 0.0819
ATCGGAAA | 0.0359
CAGGGATC | 0.238
GACTCCCA | -0.248
AAACTAGG | -0.0197
TAATATCA | 0.0975
CTCACGCA | 0.353
AATATTAA | 0.295
CATAATTA | 0.173
AACCCGCA | 0.0835
GTAACCAA | 0.0617
CTCAGGGC | 0.157
CAACGCGC | 0.215
CGGTGGCC | 0.0203
CGGATTGC | 0.161
GTTCGAAC | 0.233
CTCACAAC | 0.206
AACAAATA | 0.247
GGGCGCCA | 0.191
ACGTCAGC | 0.129
TCCGGCCA | 0.00685
TGTTATAA | 0.163
AGAATCAA | 0.103
CGGGACCA | -0.173

Sequence | PBM E-score
GTAGTGGA | 0.152
AATTAATG | 0.182
CCCGAGGC | -0.176
ATCCTCAG | 0.1
CATCTCTC | 0.148
TCGCGAAA | 0.161
ATCAATTA | 0.271
CACCCGAC | -0.0642
ATTTCGTA | 0.0258
AGAGGGTC | -0.0416
GATCGCGA | 0.168
AAAGAGGC | -0.228
CATGGTCA | 0.236
ACCGATCG | -0.0446
AACGATGA | 0.0545
CTATTTCC | 0.255
ACCCTTGG | 0.198
GTTTATTA | 0.194
GAATGATA | 0.247
ATAGATCG | 0.0393
CTGGCCGA | -0.163
CCCACCCA | 0.0597
GACATACA | 0.246
ACTCAGGA | -0.067
CGAACAAG | 0.165

Sequence | PBM E-score
GTAAATTA | -0.132
AAACCGAT | -0.137
CATCCAAA | -0.00312
TACCATCA | -0.169
TACTGAAA | 0.242
TCAGATGA | 0.148
AGGGGTCA | 0.128
CGAAATCA | 0.244
CTAAATCA | 0.0351
GATCAACA | -0.0582
GATCTCAA | 0.115
CATACTGA | 0.135
CATTTCCA | 0.237
CGCCCCAG | 0.0362
CATACCAC | -0.0447
TGAATCAA | 0.232
CCGCGCCA | -0.00589
AGTGCACG | 0.0226
CAATTCGA | -0.135
GTGCAGCA | -0.172
ATATCGAT | 0.213
ATATGGAC | 0.0806
AACCCTAT | 0.195
AATGAAGT | 0.23
ATCGCGAG | 0.175

Sequence | PBM E-score
AACCCTGT | 0.244
ATTACAGG | 0.312
ATACGCAG | -0.235
CCAGTTTC | 0.0541
CAAGTTGG | 0.225
ATTATTCA | 0.23
ACGAATGA | 0.156
CCCTGCAA | 0.162
ATTGAACG | -0.0983
AGTAGGAA | -0.0957
AAGACGTG | -0.0832
AGCCTCCC | -0.381
CCCGAACG | -0.0859
GAGGGACA | 0.0412
AAGAGAAT | 0.231
GAACCCCC | -0.322
CCCTTACG | -0.128
AATGGAAT | 0.241
GCACTAGA | -0.0716
ATCAACCG | 0.0105
ACAAGGAT | -0.0601
AAATAATC | 0.0163
AGAGGGAC | -0.0381
AGAGCGAG | -0.0653
GTGCCAAA | -0.0122

Sequence | PBM E-score
TAGAGCTA | -0.161
AACTCGGC | 0.245
ACTCGCGA | 0.273
AACGCGAG | 0.092
ATATCAAT | 0.212
CCCTGACA | 0.288
ATATACTA | 0.307
CTCGCGAA | -0.00662
GCCCAAGC | 0.106
AATTCAAC | 0.256
AAGGAAAA | 0.0535
CTGCTTTA | 0.23
TAAAATGA | 0.254
ACCGACAA | 0.0162
CCCCTGCA | -0.00126
ACTTGGCC | -0.0839
CCGCGCTC | 0.0292
GCTGCCAC | -0.138
GCTACCCA | -0.152
ACCCTCCC | 0.255
GCCGAAAA | 0.239
CACGCGAG | 0.225
ATTGATAC | 0.274
ATTAGTAC | 0.14
